Records with an inconclusive call do not appear. Active and inactive are the calls of the source. Calls come from the whole dose curve; as a rule, active = well fitted curve in the direction sought with a large enough effect; inconclusive = small, poorly fitted or top-dose-only effect, or another doubt; inactive = no such curve, though single readings can be large; an effect the other way counts as inactive or inconclusive.
Columns and labels:
[1] = biological target: Phospholipid hydroperoxide glutathione peroxidase GPX4 (Homo sapiens) (UniProt P36969); assay: Primary qHTS Assay for Inhibitors of Recombinant Selenoprotein Glutathione Peroxidase 4 (GPX4) (AID 1845192); note: nearly all actives have a fitted effect of over 65% in size; note: potency is the fitted concentration of half-maximal effect; for activity change, negative = inhibition: series mostly up to about 50 µM; % is set by controls: 0 for no effect and ±100 for the full control effect
Chain of Phospholipid hydroperoxide glutathione peroxidase GPX4 (Homo sapiens) (P36969 whole entry, looked up): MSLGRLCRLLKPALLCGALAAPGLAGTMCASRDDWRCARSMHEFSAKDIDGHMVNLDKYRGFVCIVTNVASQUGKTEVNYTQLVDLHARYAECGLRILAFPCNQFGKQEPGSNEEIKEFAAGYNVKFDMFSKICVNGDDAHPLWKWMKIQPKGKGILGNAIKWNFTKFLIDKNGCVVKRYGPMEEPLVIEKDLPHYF
In short: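 qHTS, GR-coupled: GPX4 200 nM + cpd 30 min RT → GSH 1 mM, NADPH 0.5 mM, GR 100 nM → CHP 0.5 mM start; fluor 340/450 at t0 and t15 min; no-enzyme wells as control.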

[2] = biological target: Luciferin 4-monooxygenase (Photinus pyralis) (UniProt P08659); assay: Primary firefly luciferase (FLuc) qHTS assay for identification of artifact compounds. (AID 1845220); note: nearly all actives have a fitted effect of over 60% in size;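 for activity change, negative = inhibition: series mostly up to about 54 µM; plate controls were DMSO vehicle for no effect and no enzyme for full effect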
In short: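 In this counter-screen for luciferase artifacts, test compounds met substrate (10 uM each luciferin and ATP) before 10 nM enzyme started the reaction. Light output was measured 5 min later.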

[3] = Primary fluorescence-based thiol-reactive (MSTI) qHTS assay for identification of artifact compounds. (AID 1845221); note: nearly all actives have a fitted effect of over 65% in size; note: potency is the fitted concentration of half-maximal effect;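 for activity change, negative = thiol reactive: series mostly up to about 54 µM; thiol-reactive compounds lower the probe fluorescence signal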
In short: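 In PBS pH 7.4 with 2% DMSO, each compound met 4 uM MSTI for one hour at ambient temperature, shielded from light, before fluorescence detection.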

[4] = tested on: Nanoluciferase (engineered Oplophorus gracilirostris luciferase); assay: Primary Nanoluciferase (NLuc) qHTS assay for identification of artifact compounds. (AID 1845222);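 note: NLuc secreted into diluted conditioned medium of S16 cells; series mostly up to about 54 µM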
In short: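 Using secreted nanoluciferase in S16 culture medium (0.22 um filtered, 1:55 dilution), compounds were preincubated 15 min at RT. Signal was generated with Nano-Glo reagent (1:100) over 5 min.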

[5] = Primary redox qHTS assay for identification of artifact compounds. (AID 1845223);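 note: 0% = DMSO and 100% = reference compound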
In short: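 Redox-cycling detection via DTT (250 uM final) oxidation coupled to Amplex Red (25 uM)/HRP (250 mU/mL) in HBSS. 15 min preincubation plus 30 min after DTT, room temperature. Ex/Em 525/598 nm; 4-parameter Hill fit against DMSO and 10 uM DA3003.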

COc1cc2c(cc1OC)-c1[nH]nc(Nc3cccc(F)c3)c1C2
active: Potency [3] 1.89 µM
inactive: Potency [1] | Potency [2] | Potency [4] | Potency [5]

OCC1OC(Oc2cc(O)cc(/C=C/c3ccc(O)cc3)c2)C(O)C(O)C1O (stereo not given)
inactive: Potency [1] | Potency [2] | Potency [4] | Potency [5]
active: Potency [3] 2.93 µM

C[C@H]1Oc2cc(cnc2N)-c2c(nn(C)c2C#N)CN(C)C(=O)c2ccc(F)cc21
inactive: Potency [1] | Potency [2] | Potency [3] | Potency [4] | Potency [5]

CC(C)=CCC/C(C)=C/CC/C(C)=C/COC1OC(COC2OCC(OC3OCC(O)C(O)C3O)C(O)C2O)C(O)C(OC2OC(C)C(OC3OC(C)C(OC4OCC(OC5OC(C)C(O)C(O)C5O)C(O)C4O)C(O)C3O)C(O)C2O)C1O (stereo not given)
inactive: activity change, negative = inhibition [1] 4.38% [at 9.73 µM] | outcome [2] inactive [at 11.6 µM] | activity change, negative = thiol reactive [3] 139% [at 11.5 µM] | activity, negative = inhibition [4] -0.192% [at 11.6 µM] | redox activity (% of DA3003) [5] 11.7% [at 11.5 µM]

CC(c1ncncc1F)C(O)(Cn1cncn1)c1ccc(F)cc1F (stereo not given)
inactive: Potency [1] | Potency [2] | Potency [3] | Potency [4] | Potency [5]

CNC(C)C(=O)NC(C(=O)N1CCCC1c1nc(C(=O)c2ccc(F)cc2)cs1)C1CCCCC1 (stereo not given)
inactive: Potency [1] | Potency [2] | Potency [3] | Potency [4] | Potency [5]

CC(C)c1c2cc(-c3ccnc(NC4CCC(NC5CCOCC5)CC4)n3)ccc2nn1C (stereo not given)
inactive: Potency [2] | Potency [3] | Potency [4] | Potency [5]
active: Potency [1] 9.04 µM

CCNC(=O)Nc1ccc(-c2nc3c(c(N4CCOC[C@@H]4C)n2)CCN(c2ncccn2)C3)cc1
inactive: Potency [1] | Potency [2] | Potency [3] | Potency [4] | Potency [5]

CC(C)C(N)C(=O)OCCOCn1cnc2c(=O)[nH]c(N)nc21 (stereo not given)
inactive: Potency [1] | Potency [2] | Potency [3] | Potency [4] | Potency [5]

N#Cc1c(Oc2ccc(F)c(NC(=O)Cc3cccc(C(F)(F)F)c3)c2)ccc2nc(NC(=O)C3CC3)sc12
inactive: Potency [1] | Potency [2] | Potency [3] | Potency [4] | Potency [5]

NC1(C(=O)NC(CCO)c2ccc(Cl)cc2)CCN(c2ncnc3[nH]ccc23)CC1 (stereo not given)
inactive: Potency [1] | Potency [2] | Potency [3] | Potency [4] | Potency [5]

CO[C@H]1O[C@@H]2O[C@]3(C)CC[C@H]4[C@H](C)CC[C@@H]([C@H]1C)[C@@]24OO3
inactive: Potency [1] | Potency [2] | Potency [3] | Potency [4] | Potency [5]

CCN(CC)CCN(Cc1ccc(-c2ccc(C(F)(F)F)cc2)cc1)C(=O)Cn1c(SCc2ccc(F)cc2)nc(=O)c2c1CCC2
inactive: Potency [1] | Potency [2] | Potency [3] | Potency [4] | Potency [5]

COc1ccc2c(OC)c3ccoc3nc2c1OC
inactive: Potency [1] | Potency [2] | Potency [3] | Potency [4] | Potency [5]

CC1(O)CC(O)C2(O)C=COC(O[C@@H]3O[C@H](CO)[C@@H](O)[C@H](O)[C@H]3O)C12 (stereo not given in full)
active: Potency [3] 11.7 µM
inactive: Potency [1] | Potency [2] | Potency [4] | Potency [5]

COc1ccc(CC2NCCc3c2[nH]c2ccc(C)cc32)cc1OC (stereo not given)
inactive: Potency [1] | Potency [2] | Potency [3] | Potency [4] | Potency [5]

CC1CCN(C(=O)CC#N)CC1N(C)c1ncnc2[nH]ccc12 (stereo not given)
inactive: Potency [1] | Potency [2] | Potency [3] | Potency [4] | Potency [5]

COCCN1CCN(Cc2ccc(-c3n[nH]c4c3C(=O)c3c(NC(=O)NN5CCOCC5)cccc3-4)cc2)CC1
inactive: Potency [1] | Potency [2] | Potency [3] | Potency [4] | Potency [5]

NC(=O)c1cccc2cn(-c3ccc(C4CCCNC4)cc3)nc12 (stereo not given)
inactive: Potency [2] | Potency [3] | Potency [4] | Potency [5]
active: Potency [1] 20.2 µM

Cc1ccc(S(=O)(=O)n2ccc(-c3c(-c4ccc(Cl)cc4)noc3C)n2)cc1
inactive: Potency [1] | Potency [2] | Potency [3] | Potency [4] | Potency [5]
